Laboratory results reported in the supplement of paper PMC13380429.

Legend:
[1] = test system: Vero E6 infected with SARS-CoV-2; experiment: morphology score (similarity to uninfected cells); higher = more like uninfected cells; conditions: 24 h
[2] = test system: Vero E6 infected with SARS-CoV-2; experiment: SARS-CoV-2 infection rate relative to infected DMSO; higher = more infection, active = 60 or less; conditions: 24 h

SMILES | morphology score [1] | SARS-CoV-2 infection rate [2]
C[C@@H](NC(=O)CCc1nc2ccccc2c(=O)[nH]1)c1ccccc1 (10 µM) | 0.239 | 95.5% (inactive)
CN1C(=O)COc2c(C(=O)NC3CN4CCC3CC4)cc(Cl)cc21 (stereo not drawn) [azasetron] (10 µM) | 0.143 | 98% (inactive)
COc1cccc(-c2cc(NCc3ccc4c(c3)OCO4)nc(N)n2)c1 (10 µM) | -0.021 | 111% (inactive)
O=c1cc[nH]c(=S)[nH]1 [2-thiouracil] (10 µM) | 0.0168 | 108% (inactive)
c1ccc(C[C@H](c2ccccc2)N2CCCCC2)cc1 (racemic) [1-(1,2-diphenylethyl)piperidine-(+/-)] (10 µM) | 0.349 | 69% (inactive)
NC[C@H]1CC[C@H](C(=O)O)CC1 [tranexamic-acid] (10 µM) | 0.0762 | 108% (inactive)
CC1(C)CCC(C)(C)c2cc(NC(=O)c3ccc(C(=O)O)cc3)ccc21 [tamibarotene] (10 µM) | 0.135 | 108% (inactive)
Cn1nccc1Nc1nccc(-c2ccn([C@H](CO)c3ccc(Cl)c(F)c3)c(=O)c2)n1 (0.833333 µM) | 0.0519 | 106% (inactive)
Cc1cc(C)c(CNC(=O)c2cc(-c3ccc(N4CCN(C)CC4)nc3)cc3c2c(C)cn3C(C)C)c(=O)[nH]1 (10 µM) | 0.171 | 98% (inactive)
C[N+]1(C)CCc2cc3c(cc2[C@H]1[C@@H]1OC(=O)c2c1ccc1c2OCO1)OCO3 [bicuculline-methochloride-(-)] (10 µM) | -0.156 | 110% (inactive)
NCC[C@H](O)C(=O)N[C@@H]1C[C@H](N)[C@@H](O[C@H]2O[C@H](CN)[C@@H](O)[C@H](O)[C@H]2O)[C@H](O)[C@H]1O[C@H]1O[C@H](CO)[C@@H](O)[C@H](N)[C@H]1O [amikacin] (10 µM) | -0.122 | 91% (inactive)
CN1C2CCC1CC(OC(=O)C(O)c1ccccc1)C2 (stereo not drawn) [Homatropine Bromide] (10 µM) | 0.0164 | 108% (inactive)
CC(C)(C)c1cc(C=C(C#N)C#N)cc(C(C)(C)C)c1O [tyrphostin-A9] (0.833333 µM) | 0.116 | 80.5% (inactive)
OC(CCN1CCCCC1)(c1ccccc1)C1CC2C=CC1C2 (stereo not drawn) [biperiden] (10 µM) | 0.48 | 75.5% (inactive)
CC[C@H]1OC(=O)[C@H](C)[C@@H](O[C@H]2C[C@@](C)(OC)[C@@H](O)[C@H](C)O2)[C@H](C)[C@@H](O[C@@H]2O[C@H](C)C[C@H](N(C)C)[C@H]2O)[C@](C)(OC)C[C@@H](C)C(=O)[C@H](C)[C@@H](O)[C@]1(C)O [clarithromycin] (10 µM) | -0.0778 | 109% (inactive)
CO[C@@H]1[C@H](N(C)C(=O)c2ccccc2)C[C@H]2O[C@]1(C)n1c3ccccc3c3c4c(c5c6ccccc6n2c5c31)C(=O)NC4 [midostaurin] (10 µM) | -0.108 | 110% (inactive)
C[C@H](CCC(=O)O)[C@H]1CC[C@H]2[C@@H]3C(=O)C[C@@H]4CC(=O)CC[C@]4(C)[C@H]3CC(=O)[C@]12C [dehydrocholate-acid] (10 µM) | 0.231 | 94.8% (inactive)
O=C(/C=C/N1C[C@H]2C[C@@H]1CN2c1ccccn1)c1ccccc1O (10 µM) | -0.0425 | 116% (inactive)
C[C@]12CC[C@H]3[C@@H](CC[C@]4(O)C[C@@H](O)CC[C@]34C=O)[C@@]1(O)CC[C@@H]2C1=CC(=O)OC1 [K-strophanthidin] (0.833333 µM) | 0.0264 | 92% (inactive)
O=C(NCC(=O)N1CCCCC1)Nc1ccc2nnsc2c1 (10 µM) | -0.144 | 110% (inactive)
COC[C@H](NC(=O)c1cnc(C)s1)C(=O)N[C@@H](COC)C(=O)N[C@@H](Cc1ccccc1)C(=O)[C@@]1(C)CO1 [oprozomib] (0.833333 µM) | -0.312 | 108% (inactive)
O=C1c2ccccc2C(Cc2ccncc2)(Cc2ccncc2)c2ccccc21 (10 µM) | -0.0398 | 98% (inactive)
CN(C)c1ccc(C(=C2C=CC(=[N+](C)C)C=C2)c2ccc(N(C)C)cc2)cc1 [crystal-violet] (10 µM) | -0.0788 | 114% (inactive)
CN1CCC(=C2c3ccccc3Sc3ccccc32)CC1 [pimethixene] (10 µM) | 0.373 | 85.5% (inactive)
